ALOX15B inhib: inhibitors of human 15-lipoxygenase 2 (ALOX15B); 0.56% of 110,000 active; Potency, µM (highest dose often 57.1 µM), without a hit: at the top dose activity change, negative = inhibition, actives largely listed as inhibitors; purified 15hLO-2, xylenol orange hydroperoxide absorbance; O15296; further: potency means the concentration at half of the fitted maximal effect; nearly all actives have a fitted effect of over 60% in size
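Screening format was qHTS against 50 nM purified 15hLO-2 in Hepes pH 7.5 with detergent. Activity follows hydroperoxide formation from 45 uM arachidonic acid, measured as 573:405 nm absorbance ratio of the ferric-xylenol orange complex.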
12-hLO inh: inhibitors of human 12-lipoxygenase (ALOX12); P18054; purified 12-hLO, xylenol orange hydroperoxide absorbance; Potency, µM (titrated, usually from 57.1 µM), inactives show at the highest dose activity change, negative = inhibition, usual class: inhibitors; 0.12% of 150,000 active; AID 1452; further: potency means the concentration at half of the fitted maximal effect; nearly all actives have a fitted effect of over 55% in size
Target sequence (P18054 whole entry, looked up): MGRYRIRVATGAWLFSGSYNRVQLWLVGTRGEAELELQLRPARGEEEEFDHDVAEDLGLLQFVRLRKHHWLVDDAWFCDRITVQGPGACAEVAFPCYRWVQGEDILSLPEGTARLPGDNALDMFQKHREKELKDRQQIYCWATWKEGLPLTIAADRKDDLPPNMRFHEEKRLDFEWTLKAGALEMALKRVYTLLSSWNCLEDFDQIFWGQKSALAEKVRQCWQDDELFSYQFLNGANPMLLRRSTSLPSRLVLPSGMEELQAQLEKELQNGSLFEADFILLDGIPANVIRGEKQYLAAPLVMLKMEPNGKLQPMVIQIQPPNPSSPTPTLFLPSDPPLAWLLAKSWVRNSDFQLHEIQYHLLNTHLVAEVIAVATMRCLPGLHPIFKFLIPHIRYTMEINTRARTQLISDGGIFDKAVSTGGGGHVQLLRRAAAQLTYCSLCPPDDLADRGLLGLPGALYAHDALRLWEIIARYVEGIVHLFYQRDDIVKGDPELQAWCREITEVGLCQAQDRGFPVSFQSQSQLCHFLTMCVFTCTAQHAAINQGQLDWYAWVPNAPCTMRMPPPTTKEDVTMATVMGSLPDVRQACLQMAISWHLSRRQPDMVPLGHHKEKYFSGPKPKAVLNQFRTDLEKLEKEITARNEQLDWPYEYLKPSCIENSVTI
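150 nM 12hLO, 25 mM Hepes pH 7.0 + 0.01% Triton X-100; cpd preinc 15 min RT; 40 uM arachidonic acid, 30 min RT; Fe-XO 30 min; A573/A405 ratio as read-out.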
PNC assembly inh: perinucleolar compartment assembly inhibition; 3.1% of 140,000 active; activity change (PNC), negative = inhibition, % at 10 µM; AID 2417; PC3M PTB-GFP, PNC prevalence imaging, 16 h; active compounds read low;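 active means readout at or below -70, meaning at least 70% loss of cells showing the perinucleolar compartment, a nuclear body marking cancer cells; inconclusive means readout between -30 and a set limit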;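 further: plate controls were DMSO wells for no effect and camptothecin positive control wells for full effect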
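Compounds are pinned in duplicate onto adhered PC3M cells stably expressing GFP-tagged PTB and incubated 16 h at 37 C. Cells are then fixed, nuclei stained with Hoechst, and PNC-positive cells counted.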
* marks the source's active call; other numbers are inactive results; ? = inconclusive; . = not tested or not shown; [ ] = another dose, or the depositor's remark. The list is not random: actives were taken first. Their share in the collection is about 3.2%. Unless noted, the call rests on the fitted dose curve; in most records, active means well fitted curve in the direction sought with a large enough effect; inconclusive means small, poorly fitted or top-dose-only effect, or another doubt; inactive means no such curve, though single readings can be large; an effect the other way counts as inactive or inconclusive. Unless noted, on the % scale 0 is the no-effect control and ±100 the full control effect.

SMILES | ALOX15B inhib | 12-hLO inh | PNC assembly inh
O=C(N/N=C/c1c[nH]c2ccccc12)c1cc(-c2ccc(-c3ccccc3)cc2)n[nH]1 | -28% | 5% | -13
COC(=O)c1ccc2c(c1)C(C)(C)C(/C=C/c1ccc(OC)c(OC)c1OC)=[N+]2C | 13µM* | ? | 17
Cc1ccc(-c2n[nH]c(=S)n2-c2ccccc2)cc1 | . | 2% | 13
CC(=O)/C(C#N)=C1\NC(=O)C(Cc2ccccc2Cl)S1 (stereo unspecified) | -10% | 1% | -5
CCOC(=O)c1[nH]c2ccccc2c1NC(=O)CCN1CC(C)OC(C)C1 (stereo unspecified) | -6% | -4% | 25
Cn1c(COc2ccccc2)nnc1SCc1cc(=O)[nH]c2ccccc12 | 4% | 0% | -107*
CCOc1ccc(OCC)c(NC(=O)CSc2nnnn2CC)c1 | . | -2% | 121
C/C=C/c1ccc(OCCCCOc2ccccc2F)c(OC)c1 | . | -3% | -125*
CCN1C(=O)c2cccc3c(S(=O)(=O)N(C(=O)c4cccnc4)c4ccc(OC)cc4)ccc1c23 | . | 3% | ?
Cc1cc(C)nc(NS(=O)(=O)c2ccc(NC(=O)c3ccc(S(=O)(=O)N4CC(C)OC(C)C4)cc3)cc2)n1 (stereo unspecified) | . | -3% | -9
N#Cc1cccc(-c2nc(Nc3ccccc3)c3ccccc3n2)c1 | -2% | -4% | .
O=C(N/N=C/c1cccc(F)c1)c1c(O)c2c([nH]c1=O)CCCC2 | . | -1% | -114*
COc1cccc(N/C(SCc2ccccc2Cl)=C(/C#N)C(=O)NCc2cccs2)c1 | . | 3% | -125*
Cc1cc(N2CCN(S(=O)(=O)Cc3ccccc3)CC2)n2ncnc2n1 | 9%[11.4 µM] | 0% | -99*
CS(=O)(=O)Nc1cccc(-c2nccc(NCc3cccs3)n2)c1 | -6% | . | .
CC(NCCc1ccc(O)cc1)C(O)c1ccc(O)cc1 (stereo unspecified) | 14% | -1% | -4
CC(C)c1c(Cl)c(O)c(-c2ccccc2)c(=O)n1-c1ccc(F)cc1 | . | -4% | 18
CCOC(=O)C1CCCN(C(=S)Nc2ccc(C)cc2C)C1 (stereo unspecified) | -8% | -3% | ?
COc1ccc(CCn2c(C)ccc2C)cc1OC | . | -9% | -100*
CC(=O)c1ccc(N2CCN(C(=O)c3cc(-c4ccc5c(c4)OCO5)nc4ccccc34)CC2)cc1 | -16% | -10% | ?
CCCCCC(=O)NC(=S)Nc1ccc(N2CCOCC2)cc1 | . | -13% | -28
CC1CN(S(=O)(=O)c2cccc(C(=O)Nc3ccc4c(c3)CCC4)c2)CC(C)O1 (stereo unspecified) | . | -2% | 233
CN1CCN(c2ncc3ncc(=O)n(C[C@H]4CCCO4)c3n2)CC1 | 2% | . | .
CC(C)C(=O)Nc1cccc(-c2cnc3ccccc3n2)c1 | 8% | -4% | -96*
COC(=O)C1CCN(c2nc3ccccc3nc2C(C#N)C(=O)NCCc2ccccc2)CC1 (stereo unspecified) | -8% | -1% | 9
SMILES | ALOX15B inhib | 12-hLO inh | PNC assembly inh
CC(NC(=O)C(C(=O)c1cccc([N+](=O)[O-])c1)n1cc(Cl)ccc1=O)c1ccccc1 (stereo unspecified) | . | 2% | 36
O=C(Nc1c2c(nc3ccccc13)CCCC2)c1ccccc1F | . | 1% | -119*
C=CCNC(=O)C(C(=O)OCC)C1CCCCC1 (stereo unspecified) | . | 2% | 40
Nc1nonc1NC(=O)CSc1ncccc1C(=O)O | -3% | 1% | -84*
O=C(c1ccccc1)c1nnc(-c2ccncc2)o1 | -6% | 3% | 4
O=S(=O)(Nc1cccnc1)c1cccc(C(F)(F)F)c1 | 0% | -5% | -92*
O=C(N/N=C/c1c(Cl)cccc1Cl)c1ccc(F)cc1 | -6% | -4% | 3
CN(CC(O)CON=C1c2ccccc2-c2ccccc21)S(=O)(=O)c1ccc(Br)cc1 (stereo unspecified) | . | -3% | -23
CC(C)OC(=O)COc1ccc(-c2ccccc2)cc1 | 11% | -5% | 12
O=C(Nc1ccc(Cl)cc1)N[C@@H]1c2c(ccc3ccccc23)OC[C@@H]1CO | -3% | -12% | -106*
CCOC(=O)Cc1cc(=O)n2[nH]c(-c3ccccc3)cc2n1 | . | -1% | 47
Nc1ccc(CC2SC(=O)NC2=O)cc1 (stereo unspecified) | 0% | -2% | -24
O=[N+]([O-])c1ccc(Cl)c(C2Nc3cccc4cccc(c34)N2)c1 | 13µM* | ? | 132
Cc1sc(NC(=O)Cc2ccc3c(c2)OCO3)nc1-c1ccc2c(c1)CCN2C(=O)c1cccc(F)c1 | . | -2% | -119*
CCOC(=O)N1CCN(c2cc(C)c(C(C)=O)cc2F)CC1 | 4% | 6% | 31
O=C(Nc1ccn(-c2ccccc2)n1)c1ccc(Cl)cc1 | . | -6% | 50
COC(=O)C(N)CS (stereo unspecified) | -11% | -9% | .
CCCCC(=O)/C=C/n1c(=S)oc2ccccc21 | . | 2% | -116*

Assay outcomes (PubChem)
